Assays:
Settings in all cases: concentration: 1 μM, replicates: in singlicate; n = 1
[1] = tested on: ALK
[2] = tested on: T1, AMPK-alpha1
T1 construct: gene PRKAA1

[3] = tested on: T2, AMPK-alpha2
T2 construct: gene PRKAA2

[4] = tested on: ANKK1
[5] = tested on: T3, ARK5
T3 construct: gene NUAK1

[6] = tested on: T4, ASK1
T4 construct: gene MAP3K5

[7] = tested on: T5, ASK2
T5 construct: gene MAP3K6

[8] = tested on: AURKA
[9] = tested on: AURKB
[10] = tested on: AURKC
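Note: KINOMEscan kinase panel screen.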

| Structure (SMILES) | %Inh [1] [%] | %Inh [2] [%] | %Inh [3] [%] | %Inh [4] [%] | %Inh [5] [%] | %Inh [6] [%] | %Inh [7] [%] | %Inh [8] [%] | %Inh [9] [%] | %Inh [10] [%] |
| --- | --- | --- | --- | --- | --- | --- | --- | --- | --- | --- |
| FC(F)(F)c1ccc(-c2ncn(CCCN3CCOCC3)c2-c2ccncc2)cc1 [SB-217780] | 0 | 9 | 4 | 0 | 0 | 0 | 0 | 0 | 0 | 27 |
| Cl.c1ccc(Cn2cnc3cc(Nc4ncnc5ccccc45)ccc32)cc1 [GW272142] | 21 | 0 | 0 | 0 | 0 | 4 | 2 | 0 | 19 | 14 |
| COc1cc2ncn(-c3cc(OCc4ccncc4)c(C(N)=O)s3)c2cc1OC [GSK336313] | 20 | 0 | 0 | 0 | 16 | 6 | 0 | 17 | 0 | 4 |
| Cn1c(=O)c(F)c(Nc2ccc(I)cc2F)c2c(=O)n(OC[C@H](O)CO)cnc21 | 0 | 0 | 13 | 0 | 0 | 0 | 0 | 0 | 9 | 30 |

From PMC5540273 (PLoS ONE, 2017)
